Compound activity from PubChem.
Only some compounds are listed: those with a hit (about 0.92% of all), similar ones and a draw of the others.
BLM inh: qHTS Assay for Inhibitors of Bloom's syndrome helicase (BLM); AID 2528, 2010; recombinant BLM DNA unwinding, fluorescence dequenching; 0.2% of 350,000 active; RecQ-like DNA helicase BLM (Homo sapiens), P54132; Potency, µM (top dose mostly 56.1 µM), usual class: inhibitors; further: nearly all actives have a fitted effect of over 35% in size
TDP1 inh: qHTS Assay for Inhibitors of Tyrosyl-DNA Phosphodiesterase (TDP1). Tyrosyl-DNA phosphodiesterase 1 (Homo sapiens), Q9NUW8. recombinant TDP1, AlphaScreen DNA substrate cleavage. Potency, µM (series often up to 130 µM), actives largely listed as inhibitors. 0.28% of 350,000 active. AID 485290, 2010; further: nearly all actives have a fitted effect of over 40% in size
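Compounds were preincubated with Tdp1 (1 nM final) for 15 min at room temperature before substrate (15 nM final) started a 5 min reaction; beads (10 ug/ml final) were then added for 10 min before AlphaScreen detection.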
FEN1 inh: qHTS Assay for the Inhibitors of Human Flap endonuclease 1 (FEN1); AID 588795, 2011; Recombinant FEN1 flap cleavage, fluorescence, 15 min; Potency, µM (series often up to 114 µM), usual class: inhibitors; 0.35% of 390,000 active; further: nearly all actives have a fitted effect of over 65% in size
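With each library titrated from low to high concentration, compounds met 10 nM FEN1 for 15 min at room temperature before 50 nM substrate was added; readings at 0 and 15 min fed four-parameter Hill curve fits.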
APE1 inh: qHTS Assay for Inhibitors of the Human Apurinic/apyrimidinic Endonuclease 1 (APE1) | 0.35% of 350,000 active | recombinant APE1, TAMRA/BHQ-2 abasic DNA cleavage fluorescence | Potency, µM (top dose mostly 65.8 µM), hits mostly inhibitors; further: nearly all actives have a fitted effect of over 55% in size
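Compound pre-exposure to 0.75 nM APE1, 15 min at ambient temperature. Reaction initiated with 50 nM TAMRA/BHQ-2 THF substrate, read immediately in kinetic mode, 525 nm excitation, 598 nm emission.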
RECQ1 inh-1: qHTS Assay for Inhibitors of RecQ-Like Dna Helicase 1 (RECQ1); ATP-dependent DNA helicase Q1 (Homo sapiens), P46063; RECQ1 DNA unwinding, red fluorescence kinetic read; Potency, µM (series often up to 57.3 µM), hits mostly inhibitors; 0.54% of 240,000 active; AID 2549, 2010; further: nearly all actives have a fitted effect of over 30% in size
Target sequence (P46063 whole entry, looked up): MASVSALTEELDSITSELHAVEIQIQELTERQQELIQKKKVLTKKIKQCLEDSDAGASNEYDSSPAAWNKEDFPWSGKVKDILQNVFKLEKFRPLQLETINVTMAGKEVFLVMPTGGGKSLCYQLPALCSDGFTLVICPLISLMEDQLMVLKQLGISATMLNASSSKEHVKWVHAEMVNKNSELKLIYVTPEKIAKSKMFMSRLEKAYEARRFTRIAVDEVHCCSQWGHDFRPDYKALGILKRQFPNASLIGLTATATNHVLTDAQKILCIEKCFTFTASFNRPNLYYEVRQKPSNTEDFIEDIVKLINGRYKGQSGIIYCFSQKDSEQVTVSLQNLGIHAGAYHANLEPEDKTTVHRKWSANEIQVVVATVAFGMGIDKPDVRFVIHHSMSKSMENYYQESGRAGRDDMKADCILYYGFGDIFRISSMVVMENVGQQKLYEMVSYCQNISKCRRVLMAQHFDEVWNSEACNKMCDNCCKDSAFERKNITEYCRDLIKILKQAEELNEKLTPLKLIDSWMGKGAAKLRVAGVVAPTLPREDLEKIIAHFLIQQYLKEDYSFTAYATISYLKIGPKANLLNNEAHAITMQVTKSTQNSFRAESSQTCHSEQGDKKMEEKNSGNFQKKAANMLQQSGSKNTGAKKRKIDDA
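RECQ1T1 50 nM; forked duplex (20 bp + 30-nt ss tails) 200 nM, ATP 2 mM final; pH 8.0, 2 mM MgCl2, 2.5 ug/ml poly(dI-dC); 15 min compound preincubation; discontinuous kinetic read over 2 h at RT.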
RECQ1 conf: Confirmation qHTS Assay for Inhibitors of RecQ-Like Dna Helicase 1 (RECQ1). Potency, µM (series often up to 229 µM), usual class: inhibitors. 28% of 610 active. AID 2708, 2010. shares compounds with RECQ1 inh-1. RECQ1 helicase DNA unwinding, fluorescence; further: nearly all actives have a fitted effect of over 45% in size
RECQ1 ADP FP: Counterscreen for RECQ1 Inhibitors: ADP Fluorescence Polarization Displacement Assay; Potency, µM (doses to about 228 µM), actives largely listed as inhibitors; ADP fluorescence polarization displacement counterscreen; shares compounds with RECQ1 inh-1; 27% of 530 active; further: nearly all actives have a fitted effect of over 45% in size
RECQ1 inh-2: Confirmation qHTS Assay for Inhibitors of RecQ-Like Dna Helicase 1 (RECQ1) - Round 2 Cherry Picks. 15% of 1,100 active. AID 504841, 2011. recombinant RECQ1 DNA unwinding, red fluorescence. Potency, µM (titrated, usually from 119 µM), most hits filed as inhibitors. shares compounds with RECQ1 inh-1; further: nearly all actives have a fitted effect of over 50% in size
Large screens that a line does not name were inactive (follow-up assays come after a bar, where shown). The call rests on the fitted dose curve; in most records, active means well fitted curve in the direction sought with a large enough effect; inconclusive means small, poorly fitted or top-dose-only effect, or another doubt; inactive means no such curve, though single readings can be large; an effect the other way counts as inactive or inconclusive.

NC(N)=NCC1COC2(CCCCC2)O1 (configuration not stated)	none (no result: BLM inh, TDP1 inh, FEN1 inh, RECQ1 inh-1)
O=C(NCc1ccco1)C(=O)NCC1OCCN1S(=O)(=O)c1cc(F)ccc1F (configuration not stated)	APE1 inh inconclusive, RECQ1 inh-1 18µM | RECQ1 conf inactive | RECQ1 ADP FP inactive
CC(Sc1nnc(COc2ccc(Cl)cc2)n1Cc1ccccc1)C(=O)O (configuration not stated)	none | RECQ1 conf inactive | RECQ1 ADP FP inactive
CN(C)CC1CCn2c(c(C3=C(c4cn(C)c5ccccc45)C(=O)NC3=O)c3ccccc32)C1 (configuration not stated)	RECQ1 inh-1 inconclusive (no result: FEN1 inh) | RECQ1 inh-2 79µM
CN(Cc1ccccc1)C(=O)CCNS(=O)(=O)c1ccc2c(c1)oc(=O)n2C	APE1 inh inconclusive, RECQ1 inh-1 35µM | RECQ1 inh-2 inconclusive
Cc1ccc(N2CCN(S(=O)(=O)c3nnc(NC(=O)c4cccc(F)c4)s3)CC2)cc1	none (no result: APE1 inh, RECQ1 inh-1)
C[C@H]1COC(=O)[C@H]2CCCN2C(=O)[C@@H](C)COC(=O)[C@H](Cc2ccccc2)NC1=O	none (no result: FEN1 inh)
CCOC(=O)C1CCN(C(=O)Nc2ccc3nc(-c4ccco4)c(-c4ccco4)nc3c2)CC1	BLM inh 4.5µM, TDP1 inh 35µM, FEN1 inh inconclusive, APE1 inh 7.9µM, RECQ1 inh-1 10µM | RECQ1 inh-2 inconclusive
Cc1ccc(C)c(NS(=O)(=O)c2cc(C(=O)Nc3ccccc3-c3ccccc3)ccc2C)c1	APE1 inh inconclusive
CC(C)n1c(=S)[nH]c2scc(-c3cccs3)c2c1=O	APE1 inh inconclusive, RECQ1 inh-1 28µM | RECQ1 inh-2 inconclusive
COC(=O)c1cccnc1-n1c(=O)c2cccnc2n(CC(=O)Nc2ccccc2F)c1=O	none (no result: APE1 inh, RECQ1 inh-1)
CCOC(=O)c1sc2nc(CC(=O)OC)nc(NCc3ccco3)c2c1C	none
CC(Sc1nnc(COc2ccc(Cl)cc2)n1-c1ccccc1)C(=O)O (configuration not stated)	none (no result: TDP1 inh, RECQ1 inh-1)
CCc1cc2c(=O)c(-c3ccc4c(c3)OCCO4)coc2c(CN2CCCCC2C)c1O (configuration not stated)	RECQ1 inh-1 inconclusive | RECQ1 inh-2 inactive
COc1cc(CN(C(=O)c2ccccc2[N+](=O)[O-])c2ccccn2)cc(OC)c1OC	none (no result: APE1 inh, RECQ1 inh-1)
COc1ccc(/C=C/C(=O)O)cc1S(=O)(=O)Nc1ccc2c(c1)OCO2	none (no result: TDP1 inh)
COc1ccc(N2C(=O)C3CC(C)=C(C)CC3C2=O)c(OC)c1 (configuration not stated)	none
O=C(O)CCCCn1c(SCc2cc(=O)n3cc(Cl)ccc3n2)nc2ccsc2c1=O	none
O=C1C=C(N(CCO)Cc2ccccc2)c2ccccc2C1=O	BLM inh inconclusive, RECQ1 inh-1 inconclusive | RECQ1 inh-2 inconclusive
CCOc1ccc(S(=O)(=O)Nc2nc3ccccc3nc2-n2ccc(=NC(=O)c3ccccc3C)cc2)cc1	RECQ1 inh-1 inconclusive | RECQ1 inh-2 inactive
O=S(c1cc(Cl)cc(Cl)c1O)c1cc(Cl)cc(Cl)c1O	none (no result: FEN1 inh, APE1 inh, RECQ1 inh-1)
Cc1ccc(C2C(C#N)=C(N)Oc3c2oc(CO)cc3=O)o1 (configuration not stated)	APE1 inh inconclusive, RECQ1 inh-1 40µM (no result: TDP1 inh) | RECQ1 inh-2 inactive
C=CCC(C)(O)C(=O)OCC (configuration not stated)	none (no result: FEN1 inh)
c1ccc(Nc2ccccc2)cc1	none (no result: BLM inh)
COc1ccc(-c2nc3cnc(N4CCNCC4)nc3n(Cc3cccc(OC)c3)c2=O)cc1	BLM inh inconclusive, APE1 inh inconclusive, RECQ1 inh-1 inconclusive (no result: TDP1 inh, FEN1 inh) | RECQ1 inh-2 inconclusive
COc1ccc(C2CC(c3ccccc3)Oc3cc4c(cc32)OCO4)cc1 (configuration not stated)	FEN1 inh inconclusive
C/C=C1/C(=O)C[C@H]2[C@@H]3CCC4=CC(=O)CC[C@]4(C)[C@H]3CC[C@]12C	none (no result: BLM inh, FEN1 inh)
COc1ccc(-c2nn(-c3ccccc3)cc2C2NC(=O)NC(C)=C2C(=O)OC(C)C)cc1Cl (configuration not stated)	none (no result: TDP1 inh, APE1 inh, RECQ1 inh-1)
COC(=O)C1=C(C(=O)OC)[C@@H]2N(Cc3ccccc3)c3ccccc3[C@@]23C[C@@H](C(=O)OC)N=C3N1	RECQ1 inh-1 inconclusive | RECQ1 inh-2 inactive
O=C(O)CCC(=O)N1CCc2cc(S(=O)(=O)NCc3cccs3)ccc21	none | RECQ1 conf inactive | RECQ1 ADP FP inactive
O=C(Nc1ccc(OC(F)(F)F)cc1)c1noc2c1CCCC2	none (no result: APE1 inh, RECQ1 inh-1)
Cc1ccc(CSC2=Nc3ccccc3C3=NC(CC(=O)NCc4ccco4)C(=O)N23)cc1 (configuration not stated)	RECQ1 inh-1 inconclusive | RECQ1 inh-2 inconclusive
COc1ccc(NC(=O)c2cc(OCCCN(C)C)nn2Cc2ccccc2)cc1	none (no result: FEN1 inh)
O=C(O)CCCCn1c(SCc2ccccc2Cl)nc2ccsc2c1=O	none | RECQ1 conf inactive | RECQ1 ADP FP inactive
CCOC(=O)C1(CCCc2ccccc2)CCN(C(=O)C2CCCO2)CC1 (configuration not stated)	none
O=C(O)CC/C(=C\c1ccc(N2CCOCC2)c([N+](=O)[O-])c1)c1nc2ccccc2s1	none | RECQ1 conf inconclusive | RECQ1 ADP FP inconclusive
CC(C)(C)OC(=O)C[C@H]1C/C=C\C[C@H](CC(=O)N[C@H](CO)Cc2ccccc2)C(=O)N[C@H](C(C)(C)C)COC1=O	none (no result: BLM inh, RECQ1 inh-1)
O=C(Nc1nnc(C2CC2)s1)C1CC(=O)N(c2ccc3c(c2)OCCO3)C1 (configuration not stated)	APE1 inh inconclusive, RECQ1 inh-1 28µM (no result: TDP1 inh) | RECQ1 inh-2 inconclusive
CCOC(=O)c1sc2ncnc(NCc3ccco3)c2c1C	APE1 inh inconclusive, RECQ1 inh-1 inconclusive (no result: TDP1 inh) | RECQ1 inh-2 inactive
C=CCn1c(=O)[nH]c2cc(C(=O)N3CCN(c4ccc(C(C)=O)cc4)CC3)ccc2c1=O	RECQ1 inh-1 4.5µM | RECQ1 conf inconclusive | RECQ1 ADP FP inactive | RECQ1 inh-2 inconclusive
O=C(c1ccc(Cl)c(S(=O)(=O)N2CCCCCC2)c1)N1CCCCC1	none (no result: RECQ1 inh-1)
Nc1cc2nc3ccccc3oc-2cc1=O	FEN1 inh inconclusive, RECQ1 inh-1 inconclusive | RECQ1 inh-2 inconclusive
CC1CCN(CCCn2c(=S)[nH]c3c(sc4ccc([N+](=O)[O-])cc43)c2=O)CC1	RECQ1 inh-1 inconclusive | RECQ1 inh-2 inconclusive
